# Bioassay records as filed in PubChem.
# HPGD block – inhibitors of human 15-hydroxyprostaglandin dehydrogenase (HPGD); purified HPGD, NADH fluorescence kinetic, PGE2 substrate; Potency, µM, for the others: at the top dose activity change, negative = inhibition, most hits filed as inhibitors; 4.3% of 150,000 active; AID 894; active means well fitted inhibition curve with a large enough effect, not every such curve was filed as active; inconclusive means small, poorly fitted or top-dose-only effect, or another doubt; inactive means no such curve, though single readings can be large or run the other way
# Target sequence (P15428 whole entry, looked up): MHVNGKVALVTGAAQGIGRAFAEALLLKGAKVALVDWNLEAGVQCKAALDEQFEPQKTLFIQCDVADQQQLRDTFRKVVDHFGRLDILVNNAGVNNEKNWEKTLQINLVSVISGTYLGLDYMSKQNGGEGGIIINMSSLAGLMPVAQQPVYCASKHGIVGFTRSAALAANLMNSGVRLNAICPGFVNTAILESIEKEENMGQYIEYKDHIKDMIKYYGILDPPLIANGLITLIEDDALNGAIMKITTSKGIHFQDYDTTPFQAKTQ
#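 NADH formation kinetics: reaction with 30 uM PGE2 and 1 mM NAD+ (final), 20 nM enzyme, Tris-HCl pH 8 with Tween 20, after 15 min compound preincubation at room temperature. Fluorescence change, last versus first of five reads.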
# IMPase Li inh – cell-permeable IMPase inhibitors with lithium potentiation; Potency, µM (titrated, usually from 59.4 µM), without a hit: top-dose activity, negative = IMPase inhibition, actives largely listed as inhibitors; AID 1457; CHO-M1 cells, IP1 TR-FRET (IP-One), carbachol + lithium; 0.35% of 210,000 active;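 further: IP1 builds up when IMPase is blocked and the TR-FRET signal falls; plate controls were basal vehicle for no effect and high inhibitor control for full effect; nearly all actives have a fitted effect of over 50% in size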
#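 CHO cells stably expressing M1 receptor (2000/well, cultured 16–30 h) treated 30 min at 37C with compound plus low lithium. Cytosolic IP1 by TR-FRET (665/620 ratio and 620 channel) after 10 min lysis; AC50 by Hill fit.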
# Luc counter – counter-screen: inhibitors of Kinase-Glo firefly luciferase; Q27757; Kinase-Glo luciferase, ATP luminescence, 8 min; Potency, µM (titrated, usually from 38.3 µM), for inactives: at the highest dose activity change, negative = inhibition, hits mostly inhibitors; 0.28% of 200,000 active; AID 1379; further: nearly all actives have a fitted effect of over 60% in size
#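 Substrate mix (final 50 mM imidazole pH 7.2, 50 mM KCl, 7 mM MgCl2, 10 uM ATP, 0.01% Tween 20, 0.05% BSA) plus pin-tool compound, then Kinase-Glo detection mix; 8 min ambient, luminescence read.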
# LMNA splice mod – modulators of lamin A splicing | HeLa LMNA splicing GFP/RFP minigene ratio, 48 h | Potency, µM (top dose mostly 46.1 µM), for inactives: at the top dose ratio change, negative = inhibition, most hits filed as inhibitors | 0.01% of 200,000 active | AID 1487; active means well fitted inhibition curve with a large enough effect in the signal ratio, with a control signal flat, not every such curve was filed as active; inconclusive means small, poorly fitted or top-dose-only effect, or effect the other way, or a change in a side signal; the % refers to the signal ratio
#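 S3 HeLa stable clones carrying a lamin A-EGFP splicing minigene plus DsRed2 were seeded at 600 cells/well in Opti-MEM with 2% FBS, pin-dosed and incubated 48 h at 37°C. Acumen cytometry (488 nm) gave the GFP/RFP total-intensity ratio.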
# ALDH1A1 block – inhibitors of human aldehyde dehydrogenase 1A1. P00352. Purified ALDH1A1, NADH fluorescence, propionaldehyde substrate. Potency, µM (highest dose often 75.3 µM), for the others: at the top dose activity, negative = inhibition, hits mostly inhibitors. 7.3% of 220,000 active. AID 1030; active means well fitted inhibition curve with a large enough effect, not every such curve was filed as active; inconclusive means small, poorly fitted or top-dose-only effect, or another doubt; inactive means no such curve, though single readings can be large or run the other way;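 further: plate controls were no enzyme wells and a reference inhibitor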
# Target sequence (P00352 whole entry, looked up): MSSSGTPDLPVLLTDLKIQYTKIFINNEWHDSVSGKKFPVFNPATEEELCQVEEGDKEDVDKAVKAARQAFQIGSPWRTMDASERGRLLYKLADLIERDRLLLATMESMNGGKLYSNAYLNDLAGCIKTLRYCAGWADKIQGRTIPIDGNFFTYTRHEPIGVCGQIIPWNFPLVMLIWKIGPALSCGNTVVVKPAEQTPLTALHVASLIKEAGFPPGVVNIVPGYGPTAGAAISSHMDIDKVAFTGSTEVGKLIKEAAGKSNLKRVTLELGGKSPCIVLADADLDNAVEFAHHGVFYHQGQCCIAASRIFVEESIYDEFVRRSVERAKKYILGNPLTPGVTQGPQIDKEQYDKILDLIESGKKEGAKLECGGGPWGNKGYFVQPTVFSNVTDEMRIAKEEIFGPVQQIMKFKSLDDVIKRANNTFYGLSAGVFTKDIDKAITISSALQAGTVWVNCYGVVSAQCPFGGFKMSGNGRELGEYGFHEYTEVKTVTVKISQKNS
# Numbers without * were called inactive; ? = inconclusive; . = no result given; [ ] = remark or other dose. Shown are actives, neighbours in structure and some others; about 9% of the full set was active somewhere. Unless noted, the call rests on the fitted dose curve; in most records, active means well fitted curve in the direction sought with a large enough effect; inconclusive means small, poorly fitted or top-dose-only effect, or another doubt; inactive means no such curve, though single readings can be large; an effect the other way counts as inactive or inconclusive. Unless noted, on the % scale 0 is the no-effect control and ±100 the full control effect; potency means the concentration at half of the fitted maximal effect.
SMILES,HPGD block,IMPase Li inh,Luc counter,LMNA splice mod,ALDH1A1 block
CCCC[C@@H]1CN2[C@H](c3ccc(Br)cc3)[C@H](C)CC[C@H]2C(=O)O1,.,.,.,.,-2.3%[13.5 µM]
O=C(NCc1ccccc1Cl)c1cnc2n(c1=O)CCS2,-24.7%,-13.6%[38.3 µM],2.8%,1.2%,14.1µM*
COc1ccc(OC)c(-n2c(C)cc(C=O)c2C)c1,.,3.2%,1.0%,-2.7%[46 µM],5.62µM*
O=c1c(-c2cccc(F)c2)nc2cncnc2n1C1CC1,-9.5%,1.2%,-0.4%,.,-1.0%
CCOC(=O)c1ccccc1NC(=O)c1ccc(NS(C)(=O)=O)cc1,15.8µM*,21.1%[38.3 µM],-0.2%,-10.4%,?
COc1cc(OC)cc(C(=O)N[C@H](C(=O)OCC(=O)Nc2sccc2C#N)C(C)C)c1,.,7.5%,0.1%,-24.6%[46 µM],28.2µM*
COc1cc(C(=O)NCc2nnc(SCC(=O)N3CCCc4ccccc43)o2)cc(OC)c1OC,.,-0.3%,0.6%,17.6%[9.22 µM],-2.1%
C=CCn1c(-c2ccc(S(=O)(=O)N3CCOCC3)cc2)csc1=Nc1ccccc1,-17.7%,12.7%[38.3 µM],-2.2%,14.8%[0.0737 µM],?
CC1CCc2c(sc(NC(=O)CSc3nc4c(c(C(F)(F)F)n3)CCc3ccccc3-4)c2C(N)=O)C1 (centres undefined),-16.8%,3.2%,0.9%,?,17.0%
COC(=O)c1c(NC(=O)Cc2cccs2)sc(C(=O)N2CCCCC2)c1C,15.8µM*,-6.9%,0.1%,-1.6%,4.47µM*
Cc1ccc(-n2nc3ccc(N)cc3n2)cc1,?,-22.5%[38.3 µM],-6.3%,4.9%,?
COc1ccc(CCNC(=O)C(NS(=O)(=O)c2ccc3c(c2)CCN3C(C)=O)C(C)C)cc1OC (centres undefined),.,-4.3%,-1.2%,?,-3.4%
COc1ccc(CNC(=O)c2noc(C)c2[N+](=O)[O-])cc1,.,4.5%,1.3%,26.1%[46 µM],4.5%
O=C1CCCN1CCC1CCN(C2CC(=O)N(c3ccc(F)cc3)C2=O)CC1 (centres undefined),-6.2%,-13.7%[38.3 µM],-1.6%,2.9%,12.6µM*
O=C(CSc1ccc(F)cc1)Nc1ccc(Br)cc1,.,5.7%,-1.8%,8.0%[46 µM],20µM*
N#Cc1cnn(-c2nc(SCc3ccccc3)nc3sc4c(c23)CCCC4)c1N,-24.3%,7.6%[38.3 µM],0.9%,19.4%,8.91µM*
CCNC(=O)c1c(N)sc2c1CCCCC2,28.2µM*,-6.6%[38.3 µM],-10.6%,4.8%,28.2µM*
NNC(=O)CSc1nc(-c2ccccc2)nc2c1CCCC2,.,3.0%,4.8%,-3.8%[46 µM],2µM*
CN1CCN(c2ncc3nc(CCc4ccccc4)c(=O)n(C)c3n2)CC1,.,12.5%,.,-9.5%,?
CCC(C)n1c(SC(C)C#N)nc2ccccc2c1=O (centres undefined),-0.4%,6.7%[38.3 µM],-1.3%,-0.5%,?
CC(=O)N1CCC(N(Cc2ccco2)C(=O)Nc2ccc(Br)cc2F)CC1,.,.,.,2.1%[46 µM],.
COc1ccc(NC(=S)Nc2ncccc2C)cc1OC,.,8.3%,-6.8%,?,25.1µM*
CCOCC(=O)N1CCN(c2ccc(F)cc2)CC1,-6.1%,-17.6%[38.3 µM],-3.9%,4.7%,2.24µM*
CCN(CC)CCCNC(=O)c1c(C)oc2ncnc(N3CCOCC3)c12,.,.,.,16.4%[46 µM],.
O=C(c1ccccc1)c1ccc2nc(-c3ccc(NC(=O)c4ccccc4Br)cc3)[nH]c2c1,-3.7%,5.7%[38.3 µM],-2.0%,8.1%,?
SMILES,HPGD block,IMPase Li inh,Luc counter,LMNA splice mod,ALDH1A1 block
COCC(=O)N1CCC2(CC1)CN(C(=O)Nc1ccccc1)C2,-4.3%,3.4%,-5.7%,.,7.0%
COC(=O)c1cc(=O)[nH]c(=O)[nH]1,-7.3%,6.4%,-1.8%[7.66 µM],.,-2.7%[13.5 µM]
CCOc1ccc(N(C(=O)Cn2nnc3ccccc32)C(C(=O)NC(C)(C)CC)c2cccn2C)cc1 (centres undefined),-7.9%,-0.3%,1.9%,-9.1%,0.3%
C=CCSc1n[nH]c(-c2ccc(OCCCC)cc2)n1,15.8µM*,0.4%[38.3 µM],0.6%,?,0.0%
NC(=O)C1(N2CCCCC2)CCN(C(=S)Nc2ccc(S(N)(=O)=O)cc2)CC1,.,-1.7%,4.1%,.,?
COc1cc(NC(=O)c2ccc3c(=O)n(Cc4ccco4)c(=S)[nH]c3c2)cc(OC)c1OC,-11.2%,4.5%[38.3 µM],-3.4%,?,1.26µM*
O=C(COC(=O)COc1ccccc1)Nc1ccc(S(=O)(=O)N2CCOCC2)cc1,.,9.1%,0.8%,.,31.6µM*
O=C(COc1cccc(Cl)c1)N/N=C\c1cc2ccccc2nc1Cl,?,-4.4%,4.7%,-1.7%,?
CCCCn1cnc2sc(-c3ccccc3)cc2c1=O,?,-0.7%[38.3 µM],-1.1%,1.8%,?
O=C(CCSc1ccc(Cl)cc1)NC12CC3CC(CC(C3)C1)C2,?,-4.8%[38.3 µM],-0.3%,-19.2%,?
COC(=O)[C@H](Cc1ccccc1)NC(=O)O[C@H]1C(=O)c2cc(OC)ccc2O[C@@H]1c1ccc(OC)c(Br)c1,-4.5%,21.8%,-0.2%,.,3.6%
Cc1ccc(S(=O)(=O)NNC(=S)Nc2ccccc2)cc1,11.2µM*,19.9%[38.3 µM],-2.4%,8.5%,7.51µM*
C=CCn1c(CNc2ccc(C)cc2)nnc1SCC(=O)N/N=C/c1ccc(O)cc1,-15.3%,-5.4%[38.3 µM],-4.4%,-3.5%,25.1µM*
Cn1c(=O)cc(Nc2ccccc2)c2c(=O)n(-c3ccccc3)c(=O)n(-c3ccccc3)c21,.,.,.,.,-6.3%
NC(=O)c1ccc([N+](=O)[O-])cc1,-11.1%,4.6%,.,.,7.7%
O=[N+]([O-])c1ccc(N2CCN(S(=O)(=O)c3ccccc3)CC2)cc1NCC1CCCO1 (centres undefined),-0.9%,2.7%,0.7%,-3.8%,0.5%
Brc1ccc(CSc2nnc(-c3ccco3)o2)cc1,25.1µM*,-9.9%,-0.6%,7.3%,-6.1%
COc1ccc(-c2nc3cnc(N4CCOCC4)nc3n(Cc3cccs3)c2=O)cc1,.,2µM*,.,?,?
CCOc1ccc(CNC(=O)Cn2c(=O)c3cccn3c3ccc(F)cc32)cc1OC,.,.,.,6.5%[46 µM],.
Cc1ncc(CO)c(C=O)c1O,-27.8%,6.4%,0.4%[39.9 µM],?,-12.6%
